According to PubChem BioAssay (EPA / NIEHS):
Inconclusive results are not listed. A structure can be active in one record and inactive in another. Activity calls are given as the source filed them. The calls were made as follows: active = hit-call score of the fitted dose curve at least 0.9, where 1 is the maximum; inconclusive = response in the unintended direction; inactive = score below 0.9.

Tests used:
[1] = system: guinea pig Dopamine Transporter (DAT), gene 100714898; experiment: NVS_TR_gDAT: NovaScreen (NVS) Transporter Assay for guinea pig Dopamine Transporter (DAT) (AID 2283369);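 also: active compounds lower bound radioligand signal relative to DMSO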
In short: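 Scintillation counts of filter-retained radioligand report binding to guinea pig striatal membranes after 2 h. Activity scored as signal loss relative to DMSO, first at 25 uM in duplicate, then in concentration series to 50 uM.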

[2] = target: human Dopamine Transporter (DAT), SLC6A3 (gene 6531) (UniProt Q01959); experiment: NVS_TR_hDAT: NovaScreen (NVS) Transporter Assay for human Dopamine Transporter (DAT) (AID 2283374);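 also: activity means loss of bound radioligand signal relative to DMSO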
In short: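 Test chemicals were first screened in duplicate at 25 uM, with actives retested as concentration series. Displacement of a specific radioligand from cell-free human dopamine transporter was measured after 1 h by filtration and scintillation counting.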

[3] = target: Glucocorticoid receptor (Homo sapiens) (UniProt P04150); experiment: NVS_NR_hGR: NovaScreen (NVS) Nuclear Receptor Binding Assay for human Glucocorticoid Receptor (GR) (AID 2283363)
In short: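 Competitive displacement of a labelled ligand was measured on cell-free receptor preparations after 16 h exposure. Initial testing used 25 uM in duplicate with plate controls; confirmed actives went into concentration series.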

[4] = target: rat Androgen Receptor (AR), Ar (gene 24208) (UniProt P15207); experiment: NVS_NR_rAR: NovaScreen (NVS) Nuclear Receptor Binding Assay for rat Androgen Receptor (AR) (AID 2283366)
Method: NVS_NR_rAR is a biochemical, single-readout assay that uses extracted gene-proteins from Testosterone pre-treated rat prostate in a tissue-based cell-free assay. Measurements were taken 18 hours after chemical dosing in a 96-well plate.NVS_NR_rAR is one of one assay component(s) measured or calculated from the NVS_NR_rAR assay. It is designed to make measurements of radioligand binding, a form of binding reporter, as detected with scintillation counting signals by Filter-based radiodetection technology.Data from the assay component NVS_NR_rAR was analyzed into 1 assay endpoint. This assay endpoint, NVS_NR_rAR, was analyzed in the positive analysis fitting direction relative to DMSO as the negative control and baseline of activity. Using a type of binding reporter, loss-of-signal activity can be used to understand changes in the binding as they relate to the gene Ar. Furthermore, this assay endpoint can be referred to as a primary readout, because the performed assay has only produced 1 assay endpoint. To generalize the intended target to other relatable targets, this assay endpoint is annotated to the nuclear receptor intended target family, where the subfamily is steroidal.
(§1) Binding assays used specific radioligands (tritiated, iodinated) with non-radioactive competitive displacement ligands in agonist or antagonist protocols (as indicated) and various reference compounds and inhibitors to titrate specific binding to receptors and transporters. Most enzyme assays (CYPs, kinases, phosphatases, proteases, HDACs) used recombinant protein and specific substrates (fluorescence mostly, some colorimetric and radioactive) and inhibitors, followed by a biochemical separation of substrate and product. All assays for the biochemical HTS were initially run in duplicate at a single concentration (10 uM for CYP450 assays and 25 uM for all others). […] Each assay was run with positive and negative controls, and concurrent controls on every plate. The follow-up (secondary) screen tested active chemical-pairs in concentration series, as well as a few additional assays not tested in the primary screen, some selected negative inactives, and several cases re-run in the concentration series for confirmatory purposes.

[5] = target: guinea pig Sigma Receptor, Non-selective Binding, SIGMAR1 (gene 100135589) (UniProt Q60492); experiment: NVS_OR_gSIGMA_NonSelective: NovaScreen (NVS) Nuclear Receptor Binding Assay for guinea pig Sigma Receptor, Non-selective Binding (AID 2283367)
In short: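 gp brain membr., radioligand displacement, 1 h, filtration + scint. counting; DMSO = baseline; 25 uM x2 primary, conc.-response confirm.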

[6] = target: human Serotonin Transporter (SERT), SLC6A4 (gene 6532) (UniProt P31645); experiment: NVS_TR_hSERT: NovaScreen (NVS) Transporter Assay for human Serotonin Transporter (SERT) (AID 2283372)
In short: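 Radioligand binding to native SERT in human platelet membranes, read by filter-based scintillation counting 1 h after dosing. Primary screen in duplicate at 25 uM; actives followed up in concentration series; loss of signal versus DMSO baseline.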

[7] = target: rat Serotonin Transporter (SERT), Slc6a4 (gene 25553) (UniProt P31652); experiment: NVS_TR_rSERT: NovaScreen (NVS) Transporter Assay for rat Serotonin Transporter (SERT) (AID 2283375)
In short: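 Filtration-based radiodetection quantified loss of specific radioligand binding in rat forebrain membranes after 1 hour of chemical exposure, relative to DMSO. Chemicals were first tested in duplicate at 25 uM.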

[8] = target: Nuclear receptor subfamily 1 group I member 2 (Homo sapiens) (UniProt O75469); experiment: NVS_NR_hPXR: NovaScreen (NVS) Nuclear Receptor Binding Assay for human Pregnane X Receptor (PXR) (AID 2283365);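 also: a drop in FRET signal versus DMSO baseline means the compound binds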
Method: NVS_NR_hPXR is a biochemical, single-readout assay that uses extracted gene-proteins in a cell-free assay. Measurements were taken 2 hours after chemical dosing in a 384-well plate.NVS_NR_hPXR is one of one assay component(s) measured or calculated from the NVS_NR_hPXR assay. It is designed to make measurements of fluorescent resonance energy transfer, a form of binding reporter, as detected with fluorescent resonance energy transfer signals by Time-Resolved Fluorescence Resonance Energy Transfer (TR-FRET) technology.Data from the assay component NVS_NR_hPXR was analyzed into 1 assay endpoint. This assay endpoint, NVS_NR_hPXR, was analyzed in the positive analysis fitting direction relative to DMSO as the negative control and baseline of activity. Using a type of binding reporter, loss-of-signal activity can be used to understand changes in the binding as they relate to the gene NR1I2. Furthermore, this assay endpoint can be referred to as a primary readout, because the performed assay has only produced 1 assay endpoint. To generalize the intended target to other relatable targets, this assay endpoint is annotated to the nuclear receptor intended target family, where the subfamily is non-steroidal.
as §1

[9] = target: human Adenosine Transporter (Adot), SLC29A1 (gene 2030) (UniProt Q99808); experiment: NVS_TR_hAdoT: NovaScreen (NVS) Transporter Assay for human Adenosine Transporter (Adot) (AID 2283368)
In short: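 U937-derived membranes, cell-free radioligand binding, filter scintillation 1 h after dosing. 25 uM duplicate screen; hits (e.g. 30% inhibition) run in concentration-response up to 50 uM; loss of signal versus DMSO.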

Chain of human Dopamine Transporter (DAT), SLC6A3 (gene 6531) (Q01959 whole entry, looked up): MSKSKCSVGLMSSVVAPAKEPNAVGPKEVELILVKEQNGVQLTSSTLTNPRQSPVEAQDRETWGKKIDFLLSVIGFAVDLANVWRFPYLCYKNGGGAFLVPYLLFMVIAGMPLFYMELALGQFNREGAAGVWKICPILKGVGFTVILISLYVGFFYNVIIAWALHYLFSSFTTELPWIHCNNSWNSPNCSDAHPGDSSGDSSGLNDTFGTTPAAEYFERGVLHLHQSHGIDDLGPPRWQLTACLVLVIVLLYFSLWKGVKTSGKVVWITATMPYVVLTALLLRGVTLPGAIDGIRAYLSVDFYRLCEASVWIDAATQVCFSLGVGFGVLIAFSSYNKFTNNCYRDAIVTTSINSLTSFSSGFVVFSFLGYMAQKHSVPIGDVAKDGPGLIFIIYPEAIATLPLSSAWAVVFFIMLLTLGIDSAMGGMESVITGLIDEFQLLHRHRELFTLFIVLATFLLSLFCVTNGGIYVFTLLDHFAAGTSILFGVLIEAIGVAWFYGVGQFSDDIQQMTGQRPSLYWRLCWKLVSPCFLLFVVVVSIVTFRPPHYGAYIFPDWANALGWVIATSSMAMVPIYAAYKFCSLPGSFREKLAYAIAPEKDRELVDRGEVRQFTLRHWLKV
Chain of guinea pig Sigma Receptor, Non-selective Binding, SIGMAR1 (gene 100135589) (Q60492 whole entry, looked up): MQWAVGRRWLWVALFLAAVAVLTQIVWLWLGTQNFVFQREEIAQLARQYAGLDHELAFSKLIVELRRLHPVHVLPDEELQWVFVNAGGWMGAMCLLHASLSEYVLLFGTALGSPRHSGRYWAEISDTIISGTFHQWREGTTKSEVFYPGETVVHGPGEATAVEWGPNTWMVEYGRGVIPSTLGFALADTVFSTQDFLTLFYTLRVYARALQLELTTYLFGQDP
Chain of Glucocorticoid receptor (Homo sapiens) (P04150 whole entry, looked up): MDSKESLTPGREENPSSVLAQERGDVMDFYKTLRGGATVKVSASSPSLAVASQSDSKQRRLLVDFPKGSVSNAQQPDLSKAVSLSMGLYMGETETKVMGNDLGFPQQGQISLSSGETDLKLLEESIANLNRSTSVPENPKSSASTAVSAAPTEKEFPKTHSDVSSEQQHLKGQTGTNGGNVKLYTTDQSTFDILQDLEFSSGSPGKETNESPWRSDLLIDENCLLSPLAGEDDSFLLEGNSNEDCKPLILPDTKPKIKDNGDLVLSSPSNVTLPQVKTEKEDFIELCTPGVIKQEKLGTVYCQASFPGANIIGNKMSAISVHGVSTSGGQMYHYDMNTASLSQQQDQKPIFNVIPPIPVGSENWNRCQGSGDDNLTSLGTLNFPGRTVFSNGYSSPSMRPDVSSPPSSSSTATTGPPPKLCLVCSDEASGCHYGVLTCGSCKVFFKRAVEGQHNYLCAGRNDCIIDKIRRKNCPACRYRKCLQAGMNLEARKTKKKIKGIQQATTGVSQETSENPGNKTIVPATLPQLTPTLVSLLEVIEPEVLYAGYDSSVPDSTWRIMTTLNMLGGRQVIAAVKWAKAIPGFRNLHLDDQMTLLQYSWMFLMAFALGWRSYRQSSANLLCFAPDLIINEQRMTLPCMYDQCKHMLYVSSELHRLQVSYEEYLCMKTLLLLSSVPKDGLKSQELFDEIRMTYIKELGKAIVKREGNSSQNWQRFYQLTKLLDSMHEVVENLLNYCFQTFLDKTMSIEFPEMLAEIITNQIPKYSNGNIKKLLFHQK
Chain of Nuclear receptor subfamily 1 group I member 2 (Homo sapiens) (O75469 whole entry, looked up): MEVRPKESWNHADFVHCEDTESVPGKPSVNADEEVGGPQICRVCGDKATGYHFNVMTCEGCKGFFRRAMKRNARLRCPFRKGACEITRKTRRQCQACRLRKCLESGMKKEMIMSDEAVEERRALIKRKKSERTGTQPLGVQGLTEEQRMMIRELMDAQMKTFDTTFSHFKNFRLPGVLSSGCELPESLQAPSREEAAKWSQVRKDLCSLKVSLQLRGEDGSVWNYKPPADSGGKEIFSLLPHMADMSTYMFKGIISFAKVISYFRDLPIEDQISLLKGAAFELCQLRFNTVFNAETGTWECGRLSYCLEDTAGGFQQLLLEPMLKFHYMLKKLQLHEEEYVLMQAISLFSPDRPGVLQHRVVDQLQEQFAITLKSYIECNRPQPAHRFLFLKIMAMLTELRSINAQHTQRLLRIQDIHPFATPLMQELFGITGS
Chain of rat Androgen Receptor (AR), Ar (gene 24208) (P15207 whole entry, looked up): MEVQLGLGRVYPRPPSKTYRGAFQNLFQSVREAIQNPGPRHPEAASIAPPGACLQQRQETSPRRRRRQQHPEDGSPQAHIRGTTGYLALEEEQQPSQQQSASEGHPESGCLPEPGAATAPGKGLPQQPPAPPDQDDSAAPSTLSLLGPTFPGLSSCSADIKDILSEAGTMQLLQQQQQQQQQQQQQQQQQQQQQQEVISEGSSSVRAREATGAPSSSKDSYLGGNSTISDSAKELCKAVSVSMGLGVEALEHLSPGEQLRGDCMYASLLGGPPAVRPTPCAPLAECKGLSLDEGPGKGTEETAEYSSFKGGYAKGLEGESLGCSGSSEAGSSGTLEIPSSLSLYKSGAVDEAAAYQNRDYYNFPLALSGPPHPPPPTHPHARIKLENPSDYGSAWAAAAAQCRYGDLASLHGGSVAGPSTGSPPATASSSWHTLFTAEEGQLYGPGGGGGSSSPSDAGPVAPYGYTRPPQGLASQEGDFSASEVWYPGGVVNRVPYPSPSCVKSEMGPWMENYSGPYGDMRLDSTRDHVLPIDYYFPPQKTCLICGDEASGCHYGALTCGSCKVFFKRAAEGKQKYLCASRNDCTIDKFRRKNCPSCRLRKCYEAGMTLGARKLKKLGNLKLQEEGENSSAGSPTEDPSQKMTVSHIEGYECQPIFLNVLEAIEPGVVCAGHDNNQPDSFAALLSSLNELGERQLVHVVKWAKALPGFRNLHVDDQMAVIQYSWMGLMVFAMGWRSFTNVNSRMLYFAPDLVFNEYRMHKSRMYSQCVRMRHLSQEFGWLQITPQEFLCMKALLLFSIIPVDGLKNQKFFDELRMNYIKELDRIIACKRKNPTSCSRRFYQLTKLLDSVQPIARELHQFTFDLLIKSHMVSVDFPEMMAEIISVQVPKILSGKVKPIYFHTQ
Chain of rat Serotonin Transporter (SERT), Slc6a4 (gene 25553) (P31652 whole entry, looked up): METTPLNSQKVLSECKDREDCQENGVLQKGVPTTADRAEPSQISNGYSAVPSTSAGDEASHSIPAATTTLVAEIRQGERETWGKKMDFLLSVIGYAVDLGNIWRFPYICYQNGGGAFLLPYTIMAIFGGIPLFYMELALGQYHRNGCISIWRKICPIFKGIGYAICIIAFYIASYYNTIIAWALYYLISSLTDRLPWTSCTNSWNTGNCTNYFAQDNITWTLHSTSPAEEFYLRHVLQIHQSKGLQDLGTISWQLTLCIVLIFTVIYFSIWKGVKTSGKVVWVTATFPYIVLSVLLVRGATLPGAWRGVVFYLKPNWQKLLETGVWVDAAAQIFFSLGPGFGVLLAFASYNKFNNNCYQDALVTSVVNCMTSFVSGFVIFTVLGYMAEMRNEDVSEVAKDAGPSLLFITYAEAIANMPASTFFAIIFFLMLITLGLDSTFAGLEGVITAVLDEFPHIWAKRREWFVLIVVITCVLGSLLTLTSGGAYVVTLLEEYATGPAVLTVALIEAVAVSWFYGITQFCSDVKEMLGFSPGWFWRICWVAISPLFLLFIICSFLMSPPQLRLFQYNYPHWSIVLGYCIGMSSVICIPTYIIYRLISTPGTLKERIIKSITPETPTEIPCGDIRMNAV
Chain of human Serotonin Transporter (SERT), SLC6A4 (gene 6532) (P31645 whole entry, looked up): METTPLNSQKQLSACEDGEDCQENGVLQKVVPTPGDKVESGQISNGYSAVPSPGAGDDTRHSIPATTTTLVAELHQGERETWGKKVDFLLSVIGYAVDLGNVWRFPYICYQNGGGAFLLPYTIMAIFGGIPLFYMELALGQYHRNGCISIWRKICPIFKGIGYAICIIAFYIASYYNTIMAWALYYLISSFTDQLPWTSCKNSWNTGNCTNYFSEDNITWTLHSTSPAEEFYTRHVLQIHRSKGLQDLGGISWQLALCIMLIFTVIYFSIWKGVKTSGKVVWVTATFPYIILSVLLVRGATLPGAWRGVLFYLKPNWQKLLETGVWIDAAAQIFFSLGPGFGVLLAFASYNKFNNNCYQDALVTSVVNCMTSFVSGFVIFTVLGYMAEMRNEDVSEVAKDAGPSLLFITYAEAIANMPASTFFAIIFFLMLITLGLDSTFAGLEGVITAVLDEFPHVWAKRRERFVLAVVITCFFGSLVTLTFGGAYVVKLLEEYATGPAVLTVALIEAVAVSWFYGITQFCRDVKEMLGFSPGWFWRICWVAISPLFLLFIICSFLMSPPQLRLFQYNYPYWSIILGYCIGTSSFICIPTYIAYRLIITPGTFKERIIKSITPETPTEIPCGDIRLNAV
Chain of human Adenosine Transporter (Adot), SLC29A1 (gene 2030) (Q99808 whole entry, looked up): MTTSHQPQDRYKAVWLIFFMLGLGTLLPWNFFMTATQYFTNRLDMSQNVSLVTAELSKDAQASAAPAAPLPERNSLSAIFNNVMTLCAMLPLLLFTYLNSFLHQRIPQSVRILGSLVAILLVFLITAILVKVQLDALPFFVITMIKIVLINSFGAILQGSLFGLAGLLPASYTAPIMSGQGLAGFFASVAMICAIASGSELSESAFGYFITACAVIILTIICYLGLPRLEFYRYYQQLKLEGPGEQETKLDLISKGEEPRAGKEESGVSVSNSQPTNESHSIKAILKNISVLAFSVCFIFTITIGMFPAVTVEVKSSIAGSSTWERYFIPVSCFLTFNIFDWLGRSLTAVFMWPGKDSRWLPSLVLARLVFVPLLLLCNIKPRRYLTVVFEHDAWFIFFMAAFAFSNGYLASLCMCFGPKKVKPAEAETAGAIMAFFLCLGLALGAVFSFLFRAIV

COC(=O)C(C)Oc1ccc(Oc2ccc(Cl)cc2Cl)cc1 (centres undefined)
outcome [1]: inactive
AC50 [2]: 14.2 µM (active)
outcome [2]: inactive

CCOC(=O)CC(SP(=S)(OC)OC)C(=O)OCC (centres undefined)
outcome [3]: inactive
outcome [4]: inactive
AC50 [5]: 11.4 µM (active)

CCON=C(CC)C1=C(O)CC(c2c(C)cc(C)cc2C)CC1=O (centres undefined)
outcome [5]: inactive

C#CCOS(=O)OC1CCCCC1Oc1ccc(C(C)(C)C)cc1 (centres undefined)
AC50 [3]: 16.5 µM (active)
AC50 [1]: 15.6 µM (active)
AC50 [2]: 9.17 µM (active)

CNC(=O)ON=CC(C)(C)SC
outcome [3]: inactive

O=C(Nc1ccccc1)Nc1ccnc(Cl)c1
outcome [6]: inactive
outcome [7]: inactive

CCNc1nc(Cl)nc(NC(C)C)n1
outcome [3]: inactive

COP(N)(=O)SC (centres undefined)
outcome [3]: inactive

CNC(=S)S
outcome [3]: inactive
outcome [8]: inactive
outcome [5]: inactive

N#CC(CCc1ccc(Cl)cc1)(Cn1cncn1)c1ccccc1 (centres undefined)
outcome [4]: inactive
outcome [9]: inactive
AC50 [2]: 7.06 µM (active)

Cc1c(F)c(F)c(COC(=O)C2C(/C=C(\Cl)C(F)(F)F)C2(C)C)c(F)c1F (centres undefined)
AC50 [2]: 8.33 µM (active)

CCCCOC(=O)c1ccccc1C(=O)OCCCC
outcome [3]: inactive
outcome [8]: inactive
AC50 [1]: 19.5 µM (active)
outcome [1]: inactive
outcome [2]: inactive

CCOc1cc(Oc2ccc(C(F)(F)F)cc2Cl)ccc1[N+](=O)[O-]
AC50 [2]: 6.37 µM (active)

CCNc1nc(Cl)nc(NCC)n1
outcome [3]: inactive

CCCN(CCC)c1c([N+](=O)[O-])cc(S(N)(=O)=O)cc1[N+](=O)[O-]
outcome [3]: inactive
AC50 [8]: 6.68 µM (active)

COc1ccc(C(c2ccc(OC)cc2)C(Cl)(Cl)Cl)cc1
outcome [3]: inactive
outcome [8]: inactive
AC50 [1]: 14 µM (active)
outcome [2]: inactive

C=CCC1=C(C)[C@@H](OC(=O)[C@@H]2[C@@H](C=C(C)C)C2(C)C)CC1=O
outcome [8]: inactive
AC50 [5]: 37.4 µM (active)
AC50 [1]: 20.3 µM (active)
AC50 [2]: 18.6 µM (active)
